The record followed here is paper PMC7862700, “An all-to-all approach to the identification of sequence-specific readers for epigenetic DNA modifications on cytosine”.

Holding throughout (experiment): DAPPL (digital affinity profiling via proximity ligation, sequencing); 10 mM Tris-HCl pH 7.5, 50 mM NaCl, 1 mM DTT, 4% glycerol, room temperature, 30 min; GST-TFs on glutathione beads, 16-mer random dsDNA library, 0.1% formaldehyde crosslink after washing; high values mean tight binding
In assay [1] the target is T1, FEV (Homo sapiens, UniProt Q99581 1-238).
T1 sequence: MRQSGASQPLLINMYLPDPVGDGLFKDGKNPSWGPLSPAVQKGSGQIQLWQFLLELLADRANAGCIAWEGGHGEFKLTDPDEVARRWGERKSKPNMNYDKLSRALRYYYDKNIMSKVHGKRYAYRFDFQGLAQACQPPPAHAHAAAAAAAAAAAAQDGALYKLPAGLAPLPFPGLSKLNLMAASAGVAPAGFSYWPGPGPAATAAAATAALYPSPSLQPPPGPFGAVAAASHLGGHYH
The settings on record: protein: recombinant; tags: N-terminal GST; dsDNA, one strand shown. An outline of the steps:
(§1)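 In yeast, human transcription factors were expressed with a GST fusion, then pulled down on glutathione beads and given DNA barcodes. Pooled with a tag-only sample, they were exposed to 200 nmole of a 16-mer random double-stranded DNA library (Tris/NaCl/DTT/glycerol buffer, room temperature, 30 min), washed, crosslinked with 0.1% formaldehyde, proximity-ligated using BsaI/T4 ligase for 1 h at 37 °C, PCR-amplified and read on an Illumina NextSeq500. Each hexamer's frequency of reads for a factor, divided by the matching frequency for the tag-only sample, gives the binding signal.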

For assay [2], the target named is ETV5 (Homo sapiens, UniProt P41161 1-510). The settings on record: protein: recombinant; tags: N-terminal GST; dsDNA, one strand shown. An outline of the steps:
as §1

The target of assay [3] is HSF1 (Homo sapiens, UniProt Q00613 1-529). The conditions noted are these: protein: recombinant; tags: N-terminal GST; chain copies: 3; dsDNA, one strand shown. An outline of the steps:
as §1

The target of assay [4] is T2, SPIC (Homo sapiens, UniProt Q8N5J4 1-248).
T2 sequence: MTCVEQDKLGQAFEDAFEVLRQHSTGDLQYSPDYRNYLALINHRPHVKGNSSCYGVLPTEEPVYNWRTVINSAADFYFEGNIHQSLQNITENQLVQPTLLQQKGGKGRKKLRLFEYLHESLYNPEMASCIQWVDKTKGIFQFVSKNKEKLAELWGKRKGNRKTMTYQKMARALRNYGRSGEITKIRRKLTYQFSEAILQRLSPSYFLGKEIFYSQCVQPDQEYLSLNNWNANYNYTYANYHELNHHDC
The settings on record: protein: recombinant; tags: N-terminal GST; dsDNA, one strand shown. An outline of the steps: as §1

The target of assay [5] is ELF4 (Homo sapiens, UniProt Q99607 1-663). The conditions noted are these: protein: recombinant; tags: N-terminal GST; dsDNA, one strand shown. An outline of the steps:
as §1

Assay [6] addresses T3, ELK4 (Homo sapiens, UniProt P28324-2 1-405).
T3 sequence: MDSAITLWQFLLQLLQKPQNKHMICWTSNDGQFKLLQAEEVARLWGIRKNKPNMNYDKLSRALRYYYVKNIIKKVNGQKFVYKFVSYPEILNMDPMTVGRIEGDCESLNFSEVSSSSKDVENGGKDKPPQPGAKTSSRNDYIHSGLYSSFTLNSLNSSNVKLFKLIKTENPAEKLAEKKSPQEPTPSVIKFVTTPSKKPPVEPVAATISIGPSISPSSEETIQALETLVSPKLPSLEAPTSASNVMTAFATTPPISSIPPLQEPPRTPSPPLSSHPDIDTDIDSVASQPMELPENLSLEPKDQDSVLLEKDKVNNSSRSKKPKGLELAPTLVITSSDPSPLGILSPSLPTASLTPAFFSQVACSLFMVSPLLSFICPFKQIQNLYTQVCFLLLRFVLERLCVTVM
The conditions noted are these: protein: recombinant; tags: N-terminal GST; dsDNA, one strand shown. An outline of the steps: as §1

Assay [7] concerns the target T4, ETV2 (Homo sapiens, UniProt O00321 1-342).
T4 sequence: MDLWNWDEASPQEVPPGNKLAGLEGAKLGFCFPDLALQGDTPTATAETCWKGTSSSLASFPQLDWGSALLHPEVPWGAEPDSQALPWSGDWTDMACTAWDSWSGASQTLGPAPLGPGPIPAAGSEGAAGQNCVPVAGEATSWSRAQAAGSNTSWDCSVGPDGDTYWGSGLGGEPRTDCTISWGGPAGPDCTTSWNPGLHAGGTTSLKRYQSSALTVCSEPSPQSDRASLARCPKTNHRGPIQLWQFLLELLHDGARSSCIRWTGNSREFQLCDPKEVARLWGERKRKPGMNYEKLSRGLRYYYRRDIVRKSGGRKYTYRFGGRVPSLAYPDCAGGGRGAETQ
The conditions noted are these: protein: recombinant; tags: N-terminal GST; dsDNA, one strand shown. An outline of the steps:
as §1

Assay [8] addresses T5, ELF3 (Homo sapiens, UniProt P78545 1-371).
T5 sequence: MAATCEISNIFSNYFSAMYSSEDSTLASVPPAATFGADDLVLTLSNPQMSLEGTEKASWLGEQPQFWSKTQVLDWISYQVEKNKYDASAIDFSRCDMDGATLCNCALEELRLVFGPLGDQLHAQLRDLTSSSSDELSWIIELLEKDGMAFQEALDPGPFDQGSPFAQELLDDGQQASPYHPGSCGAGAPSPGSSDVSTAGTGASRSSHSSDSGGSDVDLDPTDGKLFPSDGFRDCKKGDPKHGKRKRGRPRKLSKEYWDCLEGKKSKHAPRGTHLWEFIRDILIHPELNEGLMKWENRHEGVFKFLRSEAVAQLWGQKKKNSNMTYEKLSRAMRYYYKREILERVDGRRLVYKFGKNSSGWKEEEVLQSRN
The settings on record: protein: recombinant; tags: N-terminal GST; dsDNA, one strand shown. An outline of the steps: as §1

The target in assay [9] is CRX (Homo sapiens, UniProt O43186 1-299). The conditions noted are these: protein: recombinant; tags: N-terminal GST; dsDNA, one strand shown. An outline of the steps: as §1
CRX, sequence (O43186 whole entry): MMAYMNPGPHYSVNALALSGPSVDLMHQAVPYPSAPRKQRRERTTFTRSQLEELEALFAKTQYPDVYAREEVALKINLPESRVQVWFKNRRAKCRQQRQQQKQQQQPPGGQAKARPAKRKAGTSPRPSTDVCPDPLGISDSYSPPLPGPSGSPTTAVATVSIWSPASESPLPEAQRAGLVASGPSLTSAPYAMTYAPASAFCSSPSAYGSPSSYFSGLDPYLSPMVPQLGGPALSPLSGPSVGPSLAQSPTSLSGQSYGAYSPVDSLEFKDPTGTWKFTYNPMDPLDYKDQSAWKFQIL
Assay [10] addresses ETV1 (Homo sapiens, UniProt P50549 1-477). The conditions noted are these: protein: recombinant; tags: N-terminal GST; dsDNA, one strand shown. An outline of the steps:
as §1

ETV1, sequence (P50549 whole entry): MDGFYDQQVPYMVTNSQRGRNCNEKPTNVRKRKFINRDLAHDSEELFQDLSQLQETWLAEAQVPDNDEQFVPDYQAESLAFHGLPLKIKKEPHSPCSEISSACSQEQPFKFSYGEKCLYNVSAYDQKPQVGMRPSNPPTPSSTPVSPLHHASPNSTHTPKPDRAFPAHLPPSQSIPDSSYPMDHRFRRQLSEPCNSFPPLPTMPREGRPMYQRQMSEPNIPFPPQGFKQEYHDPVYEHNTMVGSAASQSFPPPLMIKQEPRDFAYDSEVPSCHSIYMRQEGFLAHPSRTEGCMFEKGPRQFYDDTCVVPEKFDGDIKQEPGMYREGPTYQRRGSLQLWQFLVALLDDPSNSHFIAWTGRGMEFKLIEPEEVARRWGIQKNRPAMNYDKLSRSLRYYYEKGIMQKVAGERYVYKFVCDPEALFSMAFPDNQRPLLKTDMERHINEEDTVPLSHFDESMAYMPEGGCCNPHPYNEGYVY
ETV5, sequence (P41161 whole entry): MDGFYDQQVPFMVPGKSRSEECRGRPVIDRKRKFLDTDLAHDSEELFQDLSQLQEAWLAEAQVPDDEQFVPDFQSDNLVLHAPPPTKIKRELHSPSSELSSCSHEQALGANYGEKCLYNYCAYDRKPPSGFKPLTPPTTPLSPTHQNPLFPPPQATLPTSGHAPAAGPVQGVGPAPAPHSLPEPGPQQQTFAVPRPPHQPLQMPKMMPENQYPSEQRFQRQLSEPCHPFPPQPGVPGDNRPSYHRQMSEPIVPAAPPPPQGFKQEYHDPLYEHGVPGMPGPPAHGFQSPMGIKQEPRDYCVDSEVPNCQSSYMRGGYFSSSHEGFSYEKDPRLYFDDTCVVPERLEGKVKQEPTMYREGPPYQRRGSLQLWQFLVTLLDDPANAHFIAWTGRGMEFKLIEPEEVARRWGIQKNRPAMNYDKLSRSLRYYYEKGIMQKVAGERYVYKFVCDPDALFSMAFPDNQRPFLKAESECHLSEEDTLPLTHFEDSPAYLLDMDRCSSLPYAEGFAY
HSF1, sequence (Q00613 whole entry): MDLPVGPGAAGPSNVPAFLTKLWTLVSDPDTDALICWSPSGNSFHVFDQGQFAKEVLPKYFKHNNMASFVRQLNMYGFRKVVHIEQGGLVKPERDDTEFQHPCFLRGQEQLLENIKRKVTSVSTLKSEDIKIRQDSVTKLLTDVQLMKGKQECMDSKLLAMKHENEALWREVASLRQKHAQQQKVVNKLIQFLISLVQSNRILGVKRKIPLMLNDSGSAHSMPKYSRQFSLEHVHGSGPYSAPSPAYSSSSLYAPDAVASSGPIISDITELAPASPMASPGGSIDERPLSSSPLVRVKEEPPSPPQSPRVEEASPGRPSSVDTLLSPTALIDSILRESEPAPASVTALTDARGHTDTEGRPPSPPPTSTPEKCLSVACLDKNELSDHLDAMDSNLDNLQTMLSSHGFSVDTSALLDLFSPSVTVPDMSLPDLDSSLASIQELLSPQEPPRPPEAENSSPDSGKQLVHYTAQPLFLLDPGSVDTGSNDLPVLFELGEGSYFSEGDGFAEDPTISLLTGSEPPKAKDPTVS
ELF4, sequence (Q99607 whole entry): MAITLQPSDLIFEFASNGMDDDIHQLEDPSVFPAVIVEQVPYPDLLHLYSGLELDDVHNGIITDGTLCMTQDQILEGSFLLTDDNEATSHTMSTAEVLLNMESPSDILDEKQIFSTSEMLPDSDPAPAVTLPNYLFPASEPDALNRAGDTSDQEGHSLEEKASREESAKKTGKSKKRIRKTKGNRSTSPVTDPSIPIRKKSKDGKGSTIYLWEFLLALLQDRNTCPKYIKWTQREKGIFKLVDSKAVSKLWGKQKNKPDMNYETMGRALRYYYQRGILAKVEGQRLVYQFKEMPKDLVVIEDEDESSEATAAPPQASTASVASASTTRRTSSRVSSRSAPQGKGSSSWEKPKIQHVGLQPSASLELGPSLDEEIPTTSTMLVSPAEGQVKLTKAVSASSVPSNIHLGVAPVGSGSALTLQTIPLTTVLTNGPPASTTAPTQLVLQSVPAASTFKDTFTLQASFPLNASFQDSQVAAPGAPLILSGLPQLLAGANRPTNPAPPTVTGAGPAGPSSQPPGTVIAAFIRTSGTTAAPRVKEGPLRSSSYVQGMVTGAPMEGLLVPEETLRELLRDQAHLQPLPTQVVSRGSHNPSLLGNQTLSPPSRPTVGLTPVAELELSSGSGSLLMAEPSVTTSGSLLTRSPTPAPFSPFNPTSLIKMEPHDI

In the case of ACAACT, the binding signal in assay [1] is 1.35 fold enrichment (6-mer frequency, TF over GST control); in assay [2], 1.32 fold enrichment (6-mer frequency, TF over GST control); in assay [3], 1.11 fold enrichment (6-mer frequency, TF over GST control); in [4], 1.39 fold enrichment (6-mer frequency, TF over GST control); in assay [5], 1.36 fold enrichment (6-mer frequency, TF over GST control); in [6] it was 1.34 fold enrichment (6-mer frequency, TF over GST control). In addition, the binding signal was 1.29 fold enrichment (6-mer frequency, TF over GST control) in assay [7]; 1.42 fold enrichment (6-mer frequency, TF over GST control) in assay [8]; 1.02 fold enrichment (6-mer frequency, TF over GST control) in assay [9]; 1.27 fold enrichment (6-mer frequency, TF over GST control) in assay [10].
With TAAATA, the binding signal in assay [1] is 1.19 fold enrichment (6-mer frequency, TF over GST control); in [2], 1.27 fold enrichment (6-mer frequency, TF over GST control); in assay [3] it was 1.6 fold enrichment (6-mer frequency, TF over GST control); in assay [4], 1.17 fold enrichment (6-mer frequency, TF over GST control); in assay [5], 1.26 fold enrichment (6-mer frequency, TF over GST control); in [6], 1.27 fold enrichment (6-mer frequency, TF over GST control). In addition, the binding signal in assay [7] is 1.36 fold enrichment (6-mer frequency, TF over GST control); in assay [8], 1.3 fold enrichment (6-mer frequency, TF over GST control); in [9] it was 2.12 fold enrichment (6-mer frequency, TF over GST control); in assay [10], 1.24 fold enrichment (6-mer frequency, TF over GST control).
Take ACGTTA: the binding signal in assay [1] was 1.13 fold enrichment (6-mer frequency, TF over GST control); in assay [2], 1.11 fold enrichment (6-mer frequency, TF over GST control); in assay [3], 1.04 fold enrichment (6-mer frequency, TF over GST control); in [4], 1.18 fold enrichment (6-mer frequency, TF over GST control); in [5], 1.11 fold enrichment (6-mer frequency, TF over GST control); in [6] it was 1.03 fold enrichment (6-mer frequency, TF over GST control). Moreover, the binding signal was 1.28 fold enrichment (6-mer frequency, TF over GST control) in assay [7]; 1.09 fold enrichment (6-mer frequency, TF over GST control) in assay [8]; 1.17 fold enrichment (6-mer frequency, TF over GST control) in assay [9]; 1.05 fold enrichment (6-mer frequency, TF over GST control) in [10].
On to ATTAAC, for which the binding signal was 1.27 fold enrichment (6-mer frequency, TF over GST control) in assay [1]; 1.27 fold enrichment (6-mer frequency, TF over GST control) in [2]; 2.07 fold enrichment (6-mer frequency, TF over GST control) in assay [3]; 1.3 fold enrichment (6-mer frequency, TF over GST control) in assay [4]; 1.3 fold enrichment (6-mer frequency, TF over GST control) in assay [5]; 1.25 fold enrichment (6-mer frequency, TF over GST control) in assay [6]. The binding signal was 1.21 fold enrichment (6-mer frequency, TF over GST control) in assay [7]; 1.29 fold enrichment (6-mer frequency, TF over GST control) in assay [8]; 3.36 fold enrichment (6-mer frequency, TF over GST control) in assay [9]; 1.27 fold enrichment (6-mer frequency, TF over GST control) in assay [10].
Turning to CTCTCC, the binding signal was 1.32 fold enrichment (6-mer frequency, TF over GST control) in assay [1]; 1.24 fold enrichment (6-mer frequency, TF over GST control) in [2]; 1.32 fold enrichment (6-mer frequency, TF over GST control) in [3]; 1.41 fold enrichment (6-mer frequency, TF over GST control) in assay [4]; 1.5 fold enrichment (6-mer frequency, TF over GST control) in assay [5]; 1.37 fold enrichment (6-mer frequency, TF over GST control) in [6]. The binding signal is 1.32 fold enrichment (6-mer frequency, TF over GST control) in [7]; 1.6 fold enrichment (6-mer frequency, TF over GST control) in assay [8]; 1.15 fold enrichment (6-mer frequency, TF over GST control) in assay [9]; 1.42 fold enrichment (6-mer frequency, TF over GST control) in assay [10].
Regarding ATACTT, the binding signal in assay [1] is 1.6 fold enrichment (6-mer frequency, TF over GST control); in assay [2] it was 1.6 fold enrichment (6-mer frequency, TF over GST control); in assay [3], 1.34 fold enrichment (6-mer frequency, TF over GST control); in assay [4], 1.58 fold enrichment (6-mer frequency, TF over GST control); in [5] it was 1.55 fold enrichment (6-mer frequency, TF over GST control); in [6] it was 1.55 fold enrichment (6-mer frequency, TF over GST control). For the same sequence, the binding signal in [7] is 1.53 fold enrichment (6-mer frequency, TF over GST control); in [8] it was 1.58 fold enrichment (6-mer frequency, TF over GST control); in [9] it was 1.71 fold enrichment (6-mer frequency, TF over GST control); in assay [10], 1.72 fold enrichment (6-mer frequency, TF over GST control).
GCTCAG: the binding signal was 1.11 fold enrichment (6-mer frequency, TF over GST control) in assay [1]; 1.17 fold enrichment (6-mer frequency, TF over GST control) in assay [2]; 1.13 fold enrichment (6-mer frequency, TF over GST control) in assay [3]; 1.23 fold enrichment (6-mer frequency, TF over GST control) in assay [4]; 1.19 fold enrichment (6-mer frequency, TF over GST control) in [5]; 1.22 fold enrichment (6-mer frequency, TF over GST control) in [6]. Besides, the binding signal in [7] was 1.18 fold enrichment (6-mer frequency, TF over GST control); in assay [8], 1.03 fold enrichment (6-mer frequency, TF over GST control); in [9] it was 1.41 fold enrichment (6-mer frequency, TF over GST control); in assay [10], 1.13 fold enrichment (6-mer frequency, TF over GST control).
